RORg inh = qHTS for inhibitors of ROR gamma transcriptional activity; Potency, µM (doses to about 53.6 µM), without a hit: at the top dose activity change, negative = inhibition, most hits filed as inhibitors; 5.4% of 310,000 active; Drosophila S2 Gal4-RORgamma UAS-luciferase reporter, 20 h; Nuclear receptor ROR-gamma (Mus musculus), P51450; also: nearly all actives have a fitted effect of over 60% in size
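A Gal4/UAS one-hybrid system in insect cells: metallothionein-promoter Gal4–ROR gamma fusion plus Photinus luciferase reporter. Copper sulfate 700 uM final, 20 hr ambient incubation, luminescent detection after 10 min with reagent.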
DT40 TDP1 CPT = qHTS for Inhibitors of human tyrosyl-DNA phosphodiesterase 1 (TDP1): qHTS in cells in presence of CPT | 12% of 420,000 active | chicken DT40 Tdp1-/-;hTDP1 cells + 20 nM CPT, ATP luminescence, 48 h | AID 686979, 2013 | Potency, µM (series often up to 46.2 µM), for inactives: at the highest dose activity change, negative = growth inhibition, usual class: inhibitors; also: nearly all actives have a fitted effect of over 55% in size
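Chicken DT40 Tdp1-/- cells complemented with human TDP1, 400 cells/well, exposed to compounds plus 20 nM camptothecin for at least 48 h at 37 C; viability read as ATP content by CellTiter-Glo luminescence.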
Gal4-VP16 FLuc = VP16 counterscreen qHTS for inhibitors of ROR gamma transcriptional activity; 3.5% of 310,000 active; AID 2546, 2010; Potency, µM (top dose mostly 53.6 µM), without a hit: top-dose activity, negative = inhibition, usual class: inhibitors; Drosophila S2 Gal4-VP16 UAS-luciferase, luminescence, 20 h;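 also: Gal4-VP16 expression switched on by copper sulfate through the metallothionein promoter; nearly all actives have a fitted effect of over 50% in size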
DT40 TDP1 no CPT = qHTS for Inhibitors of human tyrosyl-DNA phosphodiesterase 1 (TDP1): qHTS in cells in absence of CPT | DT40 Tdp1-/- hTDP1 cells, no CPT, ATP luminescence, 48 h | Potency, µM (highest dose often 46.2 µM), for inactives: top-dose activity change, negative = growth inhibition, hits mostly inhibitors | 15% of 420,000 active; also: nearly all actives have a fitted effect of over 55% in size
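Growth of hTDP1-complemented DT40 Tdp1-knockout cells is measured by ATP luminescence after at least 48 hr compound exposure at 37 °C, with DMSO substituting for the 20 nM CPT used in the parallel screen.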
TDP1 inh = qHTS Assay for Inhibitors of Tyrosyl-DNA Phosphodiesterase (TDP1). recombinant TDP1, AlphaScreen DNA substrate cleavage. Potency, µM (doses to about 130 µM), for inactives: at the top dose activity change, negative = inhibition, hits mostly inhibitors. 0.28% of 350,000 active. Tyrosyl-DNA phosphodiesterase 1 (Homo sapiens), Q9NUW8; also: nearly all actives have a fitted effect of over 40% in size
Target sequence (Q9NUW8 whole entry, looked up): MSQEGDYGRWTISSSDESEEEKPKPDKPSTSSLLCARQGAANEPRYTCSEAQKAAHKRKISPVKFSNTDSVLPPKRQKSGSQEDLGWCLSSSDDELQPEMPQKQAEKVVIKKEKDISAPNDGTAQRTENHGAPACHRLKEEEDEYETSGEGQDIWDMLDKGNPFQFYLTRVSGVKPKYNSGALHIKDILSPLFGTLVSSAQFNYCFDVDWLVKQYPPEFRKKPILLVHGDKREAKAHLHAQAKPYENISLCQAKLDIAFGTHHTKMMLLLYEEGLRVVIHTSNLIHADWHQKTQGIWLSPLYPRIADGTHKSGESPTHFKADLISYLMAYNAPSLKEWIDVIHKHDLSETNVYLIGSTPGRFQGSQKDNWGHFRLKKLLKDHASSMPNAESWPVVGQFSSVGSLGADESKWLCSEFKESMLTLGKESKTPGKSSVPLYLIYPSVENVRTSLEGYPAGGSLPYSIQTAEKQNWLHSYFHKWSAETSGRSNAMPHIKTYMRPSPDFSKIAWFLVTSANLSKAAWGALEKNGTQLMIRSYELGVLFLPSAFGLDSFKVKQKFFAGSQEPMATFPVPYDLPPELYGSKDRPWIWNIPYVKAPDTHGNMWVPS
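Steps: enzyme plus compound, 15 min RT; add biotin/phosphotyrosine-FITC oligonucleotide (15 nM final), react 5 min; add donor/acceptor beads (10 ug/ml final), 10 min; read AlphaScreen. Tdp1 at 1 nM final.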
* marks the source's active call; other numbers are inactive results; [ ] = remark or other dose. A selection: hits, their analogues and other compounds. The true share with any hit is near 19%. Calls follow the shape of the dose curve; as a rule, active = well fitted curve in the direction sought with a large enough effect; inconclusive = small, poorly fitted or top-dose-only effect, or another doubt; inactive = no such curve, though single readings can be large; an effect the other way counts as inactive or inconclusive. % is scaled to controls: 0 for no effect and ±100 for the full control effect; potency is read from the fitted curve at half-maximal effect.

For CCn1c(=O)c2cc(C(=O)N(CCCOC(C)C)Cc3ccco3)sc2c2ccccc21 the results were DT40 TDP1 CPT inconclusive, DT40 TDP1 no CPT 21µM* and TDP1 inh 2%.
Screening Cc1cccc(C)c1OCCn1c(C2CC(=O)N(c3cccc(Cl)c3)C2)nc2ccccc21 (configuration not stated) returned DT40 TDP1 CPT 16µM*, DT40 TDP1 no CPT 13µM* and TDP1 inh -5%.
O=C(Nc1ccc(-n2ccc(C(F)(F)F)n2)cc1)Nc1cccc(Cl)c1 was read as RORg inh inconclusive, Gal4-VP16 FLuc 18µM* and TDP1 inh 0%.
For Cc1ccccc1Cn1cc(C)c(=O)[nH]c1=O the results were RORg inh -20%, DT40 TDP1 CPT 3%, Gal4-VP16 FLuc 6%, DT40 TDP1 no CPT -10% and TDP1 inh 3%.
`O=C(CN1C(=O)CSc2cc(S(=O)(=O)N3CCCCCC3)ccc21)NCCc1ccccc1` gave RORg inh 66%, DT40 TDP1 CPT inconclusive, Gal4-VP16 FLuc 1%, DT40 TDP1 no CPT inconclusive and TDP1 inh -3%.
For CC([NH2+][O-])C(C)(C)NO (configuration not stated) the results were RORg inh -10%, DT40 TDP1 CPT 1%, Gal4-VP16 FLuc -2%, DT40 TDP1 no CPT 1% and TDP1 inh inconclusive.
CC(=O)Nc1ccc(-c2ccnc3c2CC(C)(C(=O)Nc2cccc(OC(F)(F)F)c2)O3)cc1 (configuration not stated) was read as DT40 TDP1 CPT inconclusive and DT40 TDP1 no CPT 16µM*.
O=C(Cn1nnc(-c2ccccc2)n1)Nc1cccc(S(=O)(=O)N2CCOCC2)c1 was read as DT40 TDP1 CPT inconclusive, DT40 TDP1 no CPT 12µM* and TDP1 inh 1%.
`CC(=O)NNc1nc(-c2ccc(C)cc2)cs1` gave RORg inh -9%, DT40 TDP1 CPT 11%, Gal4-VP16 FLuc 27%, DT40 TDP1 no CPT -18% and TDP1 inh 10%.
`COC(=O)/C=C1/S/C(=N/NC(=O)c2ccccc2C)NC1=O` gave RORg inh inconclusive, DT40 TDP1 CPT 2%, Gal4-VP16 FLuc inconclusive, DT40 TDP1 no CPT -11% and TDP1 inh -4%.
`Cc1ccc2oc(Nc3nc(C)c(C)c(C)n3)nc2c1` gave RORg inh inconclusive, DT40 TDP1 CPT -24%, Gal4-VP16 FLuc 6%, DT40 TDP1 no CPT inconclusive and TDP1 inh 6%.
Screening Cc1ccccc1-n1cc(CNCc2c(C(=O)N(C)C)nc3ccc(Cl)cn23)cn1 returned RORg inh 21%, DT40 TDP1 CPT inconclusive, Gal4-VP16 FLuc -1%, DT40 TDP1 no CPT inconclusive and TDP1 inh 3%.
S=c1[nH]nc(-c2ccc(Cl)cc2)n1Cc1ccccc1 was read as RORg inh 1.8µM*, DT40 TDP1 CPT inconclusive, Gal4-VP16 FLuc 2.8µM*, DT40 TDP1 no CPT inconclusive and TDP1 inh -8%.
CC(C)C(NC(=O)CC12CC3CC(CC(C3)C1)C2)C(=O)O (configuration not stated) was read as RORg inh 2%, DT40 TDP1 CPT -10%, Gal4-VP16 FLuc -6%, DT40 TDP1 no CPT -13% and TDP1 inh 6%.
CCN(CC)CCC[C@H](C)Nc1ccnc2cc(Cl)ccc12 was read as RORg inh -29%[16.9 µM], Gal4-VP16 FLuc 1%[17 µM] and TDP1 inh 11%[21 µM].
`COc1ccc(/C=N/NC(=O)c2ccncc2)c(OC)c1` gave RORg inh -21%, DT40 TDP1 CPT 7%, Gal4-VP16 FLuc 21% and DT40 TDP1 no CPT 8%.
Screening COc1ccc(S(=O)(=O)N(CCc2ccccc2)CC(=O)N/N=C/c2ccc3c(c2)OCO3)cc1 returned RORg inh 28%, DT40 TDP1 CPT inconclusive, Gal4-VP16 FLuc -1%, DT40 TDP1 no CPT inconclusive and TDP1 inh 4%.

Screening data from PubChem.
